Out of some 5,500 compounds screened, about 2,000 (36%) were called active. Roughly 18% stayed inconclusive and do not appear here. Rule as the data show it: active = normalized growth mostly below about 0.91 (no sharp cut-off); inconclusive = no clear call, values can overlap the other calls; inactive = mostly above about 0.92. This is one part of the list.
Test: chemical genetic growth profiling, strain panel (AID 1159580);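 also: tested at 20 µM; growth read once vehicle control cultures reached saturation at 30 °C; 1 = growth at the plate median or of vehicle wells; lower values mean less growth of the strain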
Conditions: growth OD
[1] = S. cerevisiae deletion strains, locus YAL013W, strain DEP1, hits give low values
[2] = S. cerevisiae deletion strains, locus YBR229C, strain ROT2, hits give low values
[3] = S. cerevisiae deletion strains, locus YDL101C, strain DUN1, hits give low values
[4] = S. cerevisiae deletion strains, locus YDR150W, strain NUM1, hits give low values
[5] = S. cerevisiae deletion strains, locus YEL061C, strain CIN8, hits give low values
[6] = S. cerevisiae deletion strains, locus YGR078C, strain PAC10, hits give low values
[7] = S. cerevisiae deletion strains, locus YHR030C, strain SLT2, hits give low values
[8] = S. cerevisiae deletion strains, locus YHR087W, strain rtc3, hits give low values
[9] = S. cerevisiae deletion strains, locus YJL187C, strain SWE1, hits give low values
[10] = S. cerevisiae deletion strains, locus YJR043C, strain POL32, hits give low values
[11] = S. cerevisiae deletion strains, locus YJR075W, strain HOC1, hits give low values
[12] = S. cerevisiae deletion strains, locus YKL190W, strain CNB1, hits give low values
[13] = S. cerevisiae deletion strains, locus YLR039C, strain RIC1, hits give low values
[14] = S. cerevisiae deletion strains, locus YLR058C, strain SHM2 (second series), hits give low values
[15] = S. cerevisiae deletion strains, locus YLR085C, strain ARP6, hits give low values
[16] = S. cerevisiae deletion strains, locus YLR262C, strain YPT6, hits give low values
[17] = S. cerevisiae deletion strains, locus YML094W, strain GIM5, hits give low values
[18] = S. cerevisiae deletion strains, locus YMR219W, strain ESC1, hits give low values
[19] = S. cerevisiae deletion strains, locus YMR263W, strain SAP30, hits give low values
[20] = S. cerevisiae deletion strains, locus YMR307W, strain GAS1, hits give low values
[21] = S. cerevisiae deletion strains, locus YNL153C, strain GIM3, hits give low values
[22] = S. cerevisiae deletion strains, locus YNL298W, strain CLA4 (second series), hits give low values
[23] = S. cerevisiae deletion strains, locus YNL322C, strain KRE1, hits give low values
[24] = S. cerevisiae deletion strains, locus YNR030W, strain Alg12, hits give low values
[25] = S. cerevisiae deletion strains, locus YOL006C, strain TOP1, hits give low values
[26] = S. cerevisiae deletion strains, locus YPL055C, strain LGE1, hits give low values
[27] = S. cerevisiae deletion strains, locus YPL241C, strain CIN2, hits give low values
[28] = S. cerevisiae deletion strains, locus YPR135W, strain CTF4, hits give low values

Measured: normalized growth

CN1C/C(=C\c2ccccc2Cl)C(=O)/C(=C/c2ccccc2Cl)C1
active: [2] 0.911 | [3] 0.825 | [5] 0.699 | [6] 0.873 | [7] 0.27 | [8] 0.888 | [11] 0.831 | [12] 0.789 | [13] 0.447 | [15] 0.462 | [16] 0.655 | [17] 0.691 | [18] 0.909 | [20] 0.419 | [22] 0.523 | [24] 0.756 | [25] 0.562 | [27] 0.676 | [28] 0.422
inactive: [1] 0.953 | [4] 0.942 | [9] 0.942 | [10] 0.971 | [14] 0.958 | [19] 0.937 | [21] 0.958 | [23] 0.957 | [26] 0.92

CN(C)/C=C1\C(=O)c2ccccc2N(C)S1(=O)=O
inactive: [1] 1 | [2] 0.994 | S. cerevisiae deletion strains, locus YCL061C, strain MRC1, hits give low values 0.999 | [3] 0.999 | S. cerevisiae deletion strains, locus YDL134C, strain PPH21, hits give low values 0.987 | [4] 1.02 | [5] 1.01 | [6] 0.982 | [7] 0.907 | [8] 0.954 | [10] 0.989 | [11] 0.949 | [12] 1.01 | [13] 0.84 | [14] 0.983 | [15] 1.06 | [16] 0.906 | [17] 1.02 | [18] 1 | [19] 1 | [20] 0.859 | [21] 0.997 | [22] 0.97 | [23] 0.999 | [24] 0.98 | [25] 0.946 | [26] 1.13 | [27] 1.01 | [28] 0.761 | S. cerevisiae strains, strain wild type, hits give low values 0.991

O=C(C=C(O)c1ccc(Br)cc1)C(=O)Nc1ccccc1
active: S. cerevisiae deletion strains, locus YAR019C, strain CDC15, hits give low values 0.489 | S. cerevisiae deletion strains, locus YBL105C, strain PKC1, hits give low values 0.637 | S. cerevisiae deletion strains, locus YBR135W, strain CKS1, hits give low values 0.686 | S. cerevisiae deletion strains, locus YBR136W, strain MEC1, hits give low values 0.851 | S. cerevisiae deletion strains, locus YBR160W, strain CDC28, hits give low values 0.893 | S. cerevisiae deletion strains, locus YDL017W, strain CDC7, hits give low values 0.683 | S. cerevisiae deletion strains, locus YDL028C, strain MPS1, hits give low values 0.834 | [3] 0.379 | S. cerevisiae deletion strains, locus YDL108W, strain KIN28, hits give low values 0.874 | S. cerevisiae deletion strains, locus YDL132W, strain cdc53, hits give low values 0.76 | S. cerevisiae deletion strains, locus YDL214C, strain PRR2, hits give low values 0.145 | S. cerevisiae deletion strains, locus YDR052C, strain DBF4, hits give low values 0.849 | S. cerevisiae deletion strains, locus YDR054C, strain cdc34, hits give low values 0.581 | S. cerevisiae deletion strains, locus YDR226W, strain ADK1, hits give low values 0.869 | S. cerevisiae deletion strains, locus YDR477W, strain SNF1, hits give low values 0.105 | S. cerevisiae deletion strains, locus YER123W, strain YCK3, hits give low values 0.124 | S. cerevisiae deletion strains, locus YER133W, strain GLC7, hits give low values 0.229 | S. cerevisiae deletion strains, locus YFL009W, strain cdc4, hits give low values 0.7 | S. cerevisiae deletion strains, locus YFL029C, strain CAK1, hits give low values 0.439 | S. cerevisiae deletion strains, locus YFR003C, strain YPI1, hits give low values 0.718 | S. cerevisiae deletion strains, locus YFR019W, strain FAB1, hits give low values 0.128 | S. cerevisiae deletion strains, locus YFR028C, strain CDC14, hits give low values 0.448 | S. cerevisiae deletion strains, locus YGR040W, strain KSS1, hits give low values 0.109 | S. cerevisiae deletion strains, locus YGR052W, strain FMP48, hits give low values 0.132 | S. cerevisiae deletion strains, locus YGR092W, strain DBF2, hits give low values 0.104 | [7] 0.148 | S. cerevisiae deletion strains, locus YHR079C, strain IRE1, hits give low values 0.159 | S. cerevisiae deletion strains, locus YHR082C, strain KSP1, hits give low values 0.136 | S. cerevisiae deletion strains, locus YHR205W, strain SCH9, hits give low values 0.0311 | S. cerevisiae deletion strains, locus YIL147C, strain SLN1, hits give low values 0.848 | S. cerevisiae deletion strains, locus YJL095W, strain BCK1, hits give low values 0.136 | S. cerevisiae deletion strains, locus YJL128C, strain PBS2, hits give low values 0.483 | S. cerevisiae deletion strains, locus YJL157C, strain FAR1, hits give low values 0.113 | S. cerevisiae deletion strains, locus YJR016C, strain ILV3, hits give low values 0.156 | S. cerevisiae deletion strains, locus YJR066W, strain TOR1 (second series), hits give low values 0.115 | S. cerevisiae deletion strains, locus YJR066W, strain TOR1, hits give low values 0.122 | S. cerevisiae deletion strains, locus YKL048C, strain ELM1, hits give low values 0.136 | S. cerevisiae deletion strains, locus YKL067W, strain YNK1, hits give low values 0.127 | S. cerevisiae deletion strains, locus YKL101W, strain HSL1, hits give low values 0.103 | S. cerevisiae deletion strains, locus YKL193C, strain SDS22, hits give low values 0.761 | S. cerevisiae deletion strains, locus YKL203C, strain TOR2, hits give low values 0.142 | S. cerevisiae deletion strains, locus YLR113W, strain HOG1, hits give low values 0.145 | S. cerevisiae deletion strains, locus YLR133W, strain CKI1, hits give low values 0.127 | S. cerevisiae deletion strains, locus YLR403W, strain SFP1, hits give low values 0.00467 | S. cerevisiae deletion strains, locus YML070W, strain DAK1, hits give low values 0.129 | S. cerevisiae deletion strains, locus YMR001C, strain CDC5, hits give low values 0.449 | S. cerevisiae deletion strains, locus YMR205C, strain PFK2 (second series), hits give low values 0.118 | S. cerevisiae deletion strains, locus YMR277W, strain FCP1, hits give low values 0.728 | S. cerevisiae deletion strains, locus YNL006W, strain LST8, hits give low values 0.158 | S. cerevisiae deletion strains, locus YNL020C, strain ARK1, hits give low values 0.109 | S. cerevisiae deletion strains, locus YNL161W, strain CBK1, hits give low values 0.77 | S. cerevisiae deletion strains, locus YNL183C, strain NPR1, hits give low values 0.131 | S. cerevisiae deletion strains, locus YNL207W, strain RIO2, hits give low values 0.824 | S. cerevisiae deletion strains, locus YNL222W, strain SSU72, hits give low values 0.786 | S. cerevisiae deletion strains, locus YNL307C, strain MCK1 (second series), hits give low values 0.114 | S. cerevisiae deletion strains, locus YOL078W, strain AVO1, hits give low values 0.76 | S. cerevisiae deletion strains, locus YOL136C, strain PFK27, hits give low values 0.109 | S. cerevisiae deletion strains, locus YOR061W, strain CKA2, hits give low values 0.0904 | S. cerevisiae deletion strains, locus YOR119C, strain RIO1, hits give low values 0.134 | S. cerevisiae deletion strains, locus YOR231W, strain MKK1, hits give low values 0.14 | S. cerevisiae deletion strains, locus YOR329C, strain SCD5, hits give low values 0.79 | S. cerevisiae deletion strains, locus YPL031C, strain PHO85, hits give low values 0.105 | S. cerevisiae deletion strains, locus YPL153C, strain RAD53, hits give low values 0.103 | S. cerevisiae deletion strains, locus YPL204W, strain HRR25, hits give low values 0.114 | S. cerevisiae deletion strains, locus YPL209C, strain IPL1, hits give low values 0.646 | S. cerevisiae deletion strains, locus YPL256C, strain CLN2, hits give low values 0.17 | S. cerevisiae deletion strains, locus YPR025C, strain CCL1, hits give low values 0.871 | S. cerevisiae deletion strains, locus YPR106W, strain ISR1, hits give low values 0.513 | S. cerevisiae deletion strains, locus YPR111W, strain DBF20, hits give low values 0.724 | S. cerevisiae deletion strains, strain NNK1, hits give low values 0.106 | S. cerevisiae deletion strains, strain TSCII, hits give low values 0.39

O=C(Nc1ccccc1C(=O)Nc1ccc(Br)cc1)c1ccccc1
inactive: [1] 1.01 | [2] 1.02 | [3] 1.05 | [4] 1 | [5] 0.998 | [6] 1.02 | S. cerevisiae deletion strains, locus YGR229C, strain SMI1, hits give low values 1.03 | [7] 1.03 | [8] 1.03 | [9] 1.01 | [10] 1.03 | [11] 0.997 | [12] 1.03 | [13] 1.02 | [14] 1.02 | [15] 1 | [16] 1.03 | [17] 1.01 | [18] 1.01 | [19] 1.03 | [21] 1.03 | [22] 1.06 | [23] 1.02 | [24] 1.02 | [26] 1.08 | [27] 1.01 | [28] 1.17

From PubChem BioAssay AID1159580 (chemical genetic matrix, 2015)
